# Inconclusive results are not listed. Active and inactive are the calls of the source. Rule for the calls: active = hit-call score of the fitted dose curve at least 0.9, where 1 is the maximum; inconclusive = response in the unintended direction; inactive = score below 0.9.
# Target: D(1A) dopamine receptor (Homo sapiens) (UniProt P21728)
# Assay: NVS_GPCR_hDRD1: NovaScreen (NVS) G Protein-Coupled Receptor Assay for human Dopamine Receptor D1 (DRD1) (AID 2283269)
# Description: NVS_GPCR_hDRD1 is a biochemical, single-readout assay that uses extracted gene-proteins from HEK293 in a cell-free assay. Measurements were taken 1 hour after chemical dosing in a 96-well plate.NVS_GPCR_hDRD1 is one of one assay component(s) measured or calculated from the NVS_GPCR_hDRD1 assay. It is designed to make measurements of radioligand binding, a form of binding reporter, as detected with scintillation counting signals by Filter-based radiodetection technology.Data from the assay component NVS_GPCR_hDRD1 was analyzed into 1 assay endpoint. This assay endpoint, NVS_GPCR_hDRD1, was analyzed in the positive analysis fitting direction relative to DMSO as the negative control and baseline of activity. Using a type of binding reporter, loss-of-signal activity can be used to understand changes in the binding as they relate to the gene DRD1. Furthermore, this assay endpoint can be referred to as a primary readout, because the performed assay has only produced 1 assay endpoint. To generalize the intended target to other relatable targets, this assay endpoint is annotated to the gpcr intended target family, where the subfamily is rhodopsin-like receptor.
# Binding assays used specific radioligands (tritiated, iodinated) with non-radioactive competitive displacement ligands in agonist or antagonist protocols (as indicated) and various reference compounds and inhibitors to titrate specific binding to receptors and transporters. Most enzyme assays (CYPs, kinases, phosphatases, proteases, HDACs) used recombinant protein and specific substrates (fluorescence mostly, some colorimetric and radioactive) and inhibitors, followed by a biochemical separation of substrate and product. All assays for the biochemical HTS were initially run in duplicate at a single concentration (10 uM for CYP450 assays and 25 uM for all others). […] Each assay was run with positive and negative controls, and concurrent controls on every plate. The follow-up (secondary) screen tested active chemical-pairs in concentration series, as well as a few additional assays not tested in the primary screen, some selected negative inactives, and several cases re-run in the concentration series for confirmatory purposes.
# D(1A) dopamine receptor (Homo sapiens), sequence (P21728 whole entry, looked up): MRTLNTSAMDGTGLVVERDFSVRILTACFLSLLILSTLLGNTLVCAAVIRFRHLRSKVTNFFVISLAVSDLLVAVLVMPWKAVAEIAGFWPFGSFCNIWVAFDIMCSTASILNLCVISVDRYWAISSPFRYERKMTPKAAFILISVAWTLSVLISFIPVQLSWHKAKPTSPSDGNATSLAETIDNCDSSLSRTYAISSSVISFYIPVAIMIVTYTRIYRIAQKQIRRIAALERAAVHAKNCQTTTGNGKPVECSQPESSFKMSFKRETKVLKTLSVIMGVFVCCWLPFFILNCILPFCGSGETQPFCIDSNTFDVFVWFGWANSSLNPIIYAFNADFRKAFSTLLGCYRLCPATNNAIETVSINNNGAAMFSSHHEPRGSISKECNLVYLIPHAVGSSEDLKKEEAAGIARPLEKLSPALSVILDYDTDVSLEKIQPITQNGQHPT
Compound,AC50,outcome
CN(C)C(=S)SC(=S)N(C)C,30.8 µM (active),–
CCC1CCCCC1,–,inactive
C[C@@H]1CCN(C(=O)[C@H](CCCN=C(N)N)NS(=O)(=O)c2cccc3c2NC[C@H](C)C3)[C@@H](C(=O)O)C1,17 µM (active),–
CCCCSCCCC,–,inactive
CC(C)(N=C=O)c1cccc(C(C)(C)N=C=O)c1,43.7 µM (active),–
CCOC(=O)CN,–,inactive
CCCCCCCCCCCCCCCC(=O)OC/C=C(C)/C=C/C=C(C)/C=C/C1=C(C)CCCC1(C)C,34.7 µM (active),–
CN(c1nccc(=O)[nH]1)C1CCN(c2nc3ccccc3n2Cc2ccc(F)cc2)CC1,–,inactive
ClC(c1ccccc1)(c1ccccc1)c1ccccc1,–,inactive
CCCCOCC,–,inactive
COCCc1ccc(OCC(O)CNC(C)C)cc1 (configuration not stated),–,inactive
C=CCOC(=O)CCCCCC,–,inactive

# — PubChem BioAssay (EPA / NIEHS)
